Bm FixLJ act = B. multivorans fixK reporter activation. B. multivorans fixK-promoter GFP reporter, 18 h; active compounds read high. z-score (no concentration beside the values). 29,000 compounds, 0.3% hits;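 active means replicate mean overnight rise in green fluorescent reporter signal, 3 or more SD over negative controls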
* marks the source's active call; other numbers are inactive results. Only a selection was taken, and hits are over-represented in it overall.

SMILES	Bm FixLJ act
CC(=O)NCC1CCN(S(=O)(=O)c2cc(C(=O)O)c(Cl)cc2F)CC1	-1.5
Nc1c(C(=O)Nc2ccc(Cl)cc2F)sc2nc(-c3cccs3)ccc12	8.7*
Cn1ccnc1CCN1CCCN(C(=O)CCc2ccnn2C)CC1	-0.87
CCC(=O)Nc1ccc(F)c(NC(=O)N(C)C(C)Cc2cc(C)ccn2)c1 (centres undefined)	0.05
O=C(NCC(F)(F)F)c1ccc(-c2ncccc2C(=O)N2CCCC2)cc1	-1.4
CCOc1ccc2ncc3c(-c4cccc(OC)c4)nn(-c4ccccc4)c3c2c1	3.3*
O=C(c1nc2ccc(Cl)cn2c1CN1CC(O)C1)N1CCCCCCC1	-1.8
Cc1cccc(C)c1NC(=O)Cn1c(=O)n(Cc2ccc(C(=O)NCc3ccco3)cc2)c(=O)c2sccc21	-4.4
COc1cc(C(c2c(C)[nH][nH]c2=O)c2c(C)[nH][nH]c2=O)ccc1OC(=O)c1ccccc1OC	0.53
